Test results taken from PubChem BioAssay (NCATS).
Records with an inconclusive call do not appear. Entries that show only a call come without a potency. Active and inactive are the calls of the source. Calls follow the shape of the dose curve; as a rule, active = well fitted inhibition curve with a large enough effect; inconclusive = small, poorly fitted or top-dose-only effect; inactive = flat fitted curve, though single readings scatter.

Target: Ubiquitin carboxyl-terminal hydrolase 1 (Homo sapiens) (UniProt O94782)
Experiment: Inhibitors of USP1/UAF1: Pilot qHTS (AID 504865); also: nearly all actives have a fitted effect of over 35% in size
Settings: purified USP1/UAF1, Ub-rhodamine cleavage fluorescence; series mostly up to 114 µM
How it was run: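 USP1/UAF1 complex at 1 nM preincubated 15 min at room temperature with compound, then Ub-Rho substrate added at 150 nM final. Fluorescence (480/540 nm) read kinetically in 50 mM HEPES pH 7.8, 0.5 mM EDTA, 1 mM TCEP, 0.1 mg/ml BSA, 0.01% Tween-20.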
Potency is read from the fitted curve at half-maximal effect.

Chain of Ubiquitin carboxyl-terminal hydrolase 1 (Homo sapiens) (O94782 whole entry, looked up): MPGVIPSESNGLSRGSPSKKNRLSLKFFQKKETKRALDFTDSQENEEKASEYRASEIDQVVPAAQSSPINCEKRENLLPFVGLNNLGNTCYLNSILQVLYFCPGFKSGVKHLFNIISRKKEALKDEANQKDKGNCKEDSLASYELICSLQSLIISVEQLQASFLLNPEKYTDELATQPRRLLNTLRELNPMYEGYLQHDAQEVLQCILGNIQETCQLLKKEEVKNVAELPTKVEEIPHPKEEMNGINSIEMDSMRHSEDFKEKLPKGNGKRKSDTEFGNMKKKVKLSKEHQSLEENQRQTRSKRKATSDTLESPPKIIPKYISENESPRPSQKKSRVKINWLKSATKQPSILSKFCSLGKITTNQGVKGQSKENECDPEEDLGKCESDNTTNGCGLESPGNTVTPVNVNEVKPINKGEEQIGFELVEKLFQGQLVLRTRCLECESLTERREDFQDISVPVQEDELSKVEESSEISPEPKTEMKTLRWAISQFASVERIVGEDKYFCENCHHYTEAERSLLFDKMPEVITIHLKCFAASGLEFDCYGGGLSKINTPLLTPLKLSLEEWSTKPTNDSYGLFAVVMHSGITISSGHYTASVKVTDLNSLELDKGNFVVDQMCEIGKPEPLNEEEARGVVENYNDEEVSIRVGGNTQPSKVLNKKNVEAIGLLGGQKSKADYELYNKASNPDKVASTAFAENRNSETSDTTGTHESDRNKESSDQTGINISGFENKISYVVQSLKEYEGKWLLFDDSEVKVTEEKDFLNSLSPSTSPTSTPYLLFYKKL

Compound	Potency
CC(=O)OC1CN2CCC1CC2 (stereo not given)	inactive
OC(c1ccccc1)(c1ccccc1)C1CN2CCC1CC2 (stereo not given)	inactive
C[N+]1(C)CCCCC1COC(=O)C(O)(c1ccccc1)c1ccccc1 (stereo not given)	inactive
CC(N)Cc1ccc(O)cc1 (stereo not given)	inactive
O=C(OCCN1CCCCC1)C(O)(c1ccccc1)c1ccccc1	inactive
S=C(S)N1CCNCC1	inactive
CCCCNCC(O)c1ccc(O)cc1 (stereo not given)	inactive
C#CC(C)(O)CC (stereo not given)	inactive
[N-]=[N+]=CC(=O)OCC(N)C(=O)O (stereo not given)	inactive
O=S(=O)(O)c1cc(O)ccc1O	inactive
F/C(COc1ccc2c(c1)[nH]c1ccccc12)=C1/CN2CCC1CC2	inactive
CCN(CC)C(=O)/C(Cl)=C(\C)OP(=O)(OC)OC	inactive
Oc1cccc[c]1[Hg][Cl]	44.7 µM (active)
O=C(CCl)c1ccc(Oc2ccc(C(=O)CCl)cc2)cc1	56.2 µM (active)
CCC(C)(S(=O)(=O)CC)S(=O)(=O)CC	inactive
CCC1(C)CC(=O)NC(=O)C1	inactive
CNC(C)C(O)c1ccc(O)cc1 (stereo not given)	inactive
CC(=O)OO	inactive
CCON=O	inactive
CCC(=O)O[C@@](Cc1ccccc1)(c1ccccc1)[C@@H](C)CN(C)C	inactive

Compound	Potency
CN1c2ccccc2C(NCCCCCCC(=O)O)c2ccc(Cl)cc2S1(=O)=O (stereo not given)	inactive
Cc1cc(C)cc(C(=O)OC2C[C@H]3CC[C@@H](C2)N3C)c1 (stereo not given in full)	inactive
COC1=CC=C2[C@H]3Cc4ccc(OC)c5c4[C@@]2(CCN3C)[C@H]1O5	inactive
CCC1(c2ccccc2)C(=O)NC(=O)N(C(=O)c2ccccc2)C1=O (stereo not given)	inactive
COc1ccc2c3c1O[C@H]1C(=O)CC[C@H]4[C@@H](C2)N(C)CC[C@]314	inactive
COC([CH2][Hg])CNC(=O)c1ccccc1OCC(=O)O (stereo not given)	inactive
CCC1C(C)=NN=C(c2ccc(OC)c(OC)c2)c2cc(OC)c(OC)cc21 (stereo not given)	inactive
C=CCC1(C(C)CCC)C(=O)N=C(S)NC1=O (stereo not given)	inactive
CCCC(C)(COC(N)=O)COC(=O)NC1CC1 (stereo not given)	inactive
O=[N+]([O-])c1cc(I)c(O)c(I)c1	inactive
C/C(=C\c1csc(C)n1)[C@@H]1C[C@@H]2O[C@]2(C)CCC[C@H](C)[C@H](O)[C@@H](C)C(=O)C(C)(C)[C@@H](O)CC(=O)O1	inactive
CCNC(C)Cc1cccc(C(F)(F)F)c1 (stereo not given)	inactive
O=C(NC(=O)c1c(F)cccc1F)Nc1ccc(Cl)c(Oc2ncc(C(F)(F)F)cc2Cl)c1	inactive
CC(C)(O)C1C2OC(=O)C1C1(O)CC3OC34C(=O)OC2C14C (stereo not given)	inactive
c1ccc2sc(SNC3CCCCC3)nc2c1	inactive
CNC(=O)Oc1ccccc1C(=O)Nc1ccccc1	inactive
FC(F)OC(F)(F)C(F)Cl (stereo not given)	inactive
CC(Cc1ccccc1)NC=O (stereo not given)	inactive
CCC1(c2ccccc2)C(=O)NC(=O)NC1=O	inactive
c1cc2c(c(NC3=NCCN3)c1)CCCC2	inactive
